# Experimental data from PubChem BioAssay.
# Test: HepG2 liver cancer cell viability effects, profiling panel, resazurin fluorescence, 24 h, PK04 Diversity Set (AID 1172); further: test concentration not given here
# Conditions: higher = more signal
row,Structure (SMILES),z-score
1,COc1cc(NN2C(C(O)c3ccco3)C=CC3C(=O)N(c4ccccc4)C(=O)C32)cc(OC)c1OC (stereo not given),-1.41
2,CC(C)[Si]1(C(C)C)O[C@@H](c2ccccc2)c2cc(-c3ccc(-c4ccc(Cl)c(Cl)c4)o3)nc(-c3ccccc3)c21,-0.0945
3,CCOC(=O)C[C@H]1[C@H](OC(=O)c2ccc(C(=O)c3ccccc3)cc2)[C@@H](NC(=O)c2ccc3ccccc3n2)c2cc(OCCCO)ccc2N1C(=O)c1ccccc1,-0.0237
4,CC(C)C(O)C1C=CC2C(=O)NC(=O)C2N1Nc1ccc(Cl)cc1Cl (stereo not given),-1.29
5,COc1ccc(C#Cc2ccc3c(c2)[C@]2(C(=O)N3)[C@H](C(=O)Nc3nc4ccccc4s3)[C@H]3C(=O)O[C@H](c4ccccc4)[C@H](c4ccccc4)N3[C@@H]2c2ccc(O)cc2)cc1,1.2
6,COC(=O)[C@@]1(Cc2ccccc2)N=C(c2ccc(OCCCO)cc2)O[C@H]1c1ccccc1,-0.882
7,[N-]=[N+]=Nc1ccccc1[C@H]1OC(c2ccc(OCCCO)cc2)=N[C@@]1(CCS(=O)(=O)c1ccccc1)C(N)=O,-0.183
8,O=C1C[C@@](C(=O)NC2CC2)(c2ccc([N+](=O)[O-])cc2)[C@@H](c2ccc(CO)cc2I)N1C1CCCCC1,0.0684
9,COc1cc2c(cc1OC)CN(C(=O)[C@H]1[C@@H]3C(=O)O[C@@H](c4ccccc4)[C@@H](c4ccccc4)N3[C@@H](c3ccc(O)cc3)[C@]13C(=O)Nc1ccccc13)CC2,-0.102
10,O=C1O[C@H](c2ccccc2)[C@H](c2ccccc2)N2[C@H]1[C@@H](C(=O)N1CCCCCCC1)[C@]1(C(=O)Nc3ccc(C#CC4=CCCCC4)cc31)[C@H]2c1ccc(OCCO)cc1,-0.881
11,COC(=O)[C@@]1(CCC(=O)OC(C)(C)C)N=C(c2ccc(OCCCO)cc2)O[C@H]1c1ccccc1N=[N+]=[N-],-1.15
12,O=C1C2C=CC(C(O)c3cc(C(F)(F)F)cc(C(F)(F)F)c3)N(n3cnnc3)C2C(=O)N1Cc1ccccc1 (stereo not given),-0.064
13,CCCCCN1CC=CC23O[C@@H]4C=CCCOC(=O)C4[C@H]2C(=O)N(CCCCCO)[C@@H]3C1=O (stereo not given in full),0.476
14,COc1ccc([Si](C)(C)[C@@H]2[C@@H](CCO)O[C@]3(C(=O)N(Cc4ccc(N(C=O)c5ccccc5)cc4)c4ccccc43)[C@H]2C)cc1,-1.59
15,C=CCOC(=O)[C@H]1[C@@H]2C(=O)O[C@@H](c3ccccc3)[C@@H](c3ccccc3)N2[C@@H](c2ccc(OCCOC(=O)[C@H]3C[C@H]4C(=O)N[C@@H](CCCCNC(C)=O)C(=O)N4[C@H]3c3cccc(OCCO)c3)cc2)[C@]12C(=O)Nc1ccccc12,0.514
16,[N-]=[N+]=NCc1ccccc1C[C@]1(C(N)=O)COC(c2ccc(OCCCO)cc2)=N1,0.252
17,C=C(CC1([C@@H](NP(=O)(c2ccccc2)c2ccccc2)[C@H]2C[C@@H]2CCCC)CC1)c1ccccc1,2.02
18,CC[C@@H]1C=C(C(=O)O)[C@H](c2ccc(Br)cc2)N1S(=O)(=O)c1ccc(C)cc1,-0.386
19,C=C(CCCC)/C(=C/C[C@H](OC(C)=O)c1ccccc1OCCO)c1cc(C(=O)OC)ccc1OC,-0.0696
20,COC(=O)[C@@]1(Cc2ccc(OC)cc2)[C@H]2c3cc(C(=O)N(C)C)n(C)c3C[C@H]2CN1C(=O)c1ccccc1,-0.105
21,CN(C)CCCCCCNC(=O)[C@H]1C[C@H]2C(=O)N[C@@H](CCCCN)C(=O)N2[C@H]1c1cccc(OCCO)c1,-0.0616
22,NC(=O)NCC#Cc1ccc2c(c1)[C@]1(C(=O)N2)[C@H](c2ccccc2OCCO)N2[C@H](c3ccccc3)[C@H](c3ccccc3)OC(=O)[C@H]2[C@@H]1C(=O)Nc1nc2ccccc2s1,0.851
23,CC1CC/C=C\[C@H]2OC34C=CCN(C(C)(C)C)C(=O)[C@H]3N(CCO)C(=O)[C@@H]4C2C(=O)O1 (stereo not given in full),0.488
24,C=C(COC)/C(=C/C[C@H](OC(C)=O)c1ccc(CO)o1)c1cc(C(=O)OC)ccc1OC,-0.613
25,CNS(=O)(=O)c1ccc(C)cc1,0.925
